# Data: PubChem BioAssay (EPA / NIEHS)
# Inconclusive results are not listed. Some structures have more than one record in an assay (separate samples or runs), and their calls can disagree. Active and inactive are the calls of the source. The calls were made as follows, unless noted: active = hit-call score of the fitted dose curve at least 0.9, where 1 is the maximum; inactive = score below 0.9.
# What was measured:
# [1] = CCTE_Shafer_MEA_acute_AB: CCTE's Alamar Blue Assay for Cytotoxicity in the Neural Acute Assay, Shafer Lab (AID 2284069; active = hit-call score of the fitted dose curve at least 0.9, where 1 is the maximum;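 also: active compounds lower the viability signal compared with DMSO wells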)
# Method in brief: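 Resazurin reduction (CellTiter Blue, 1:6 in fresh medium) read at ex 544/em 590 nm marks viability loss relative to DMSO. Cells: primary rat cortical neuron networks on microelectrode arrays, treated after baseline recording at 13 or 15 days in vitro.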
# [2] = CCTE_Shafer_MEA_dev_network_spike_peak: CCTE's Neural Network Formation Assay for Mean Number of Electrodes in Network Spike, Shafer Lab (AID 2284049);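 as to AC50: fitted for loss of signal meaning fewer electrodes in network spikes than DMSO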
# Method in brief: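 Continuous 12-day exposure of rat cortical cultures, starting at plating, on MEA plates. Endpoint: electrodes participating in network-spike peaks, AUC across DIV 5–12, DMSO as negative control.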
# DIO2 (gene 1734) = assay: CCTE_GLTED_hDIO2: CCTE's human Deiodinase 2 (DIO2) Inhibition Assay, Great Lakes Toxicology and Ecology Division (GLTED) Lab (AID 2284050; active = hit-call score of the fitted dose curve at least 0.9, where 1 is the maximum)
# Method in brief: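 Cell-free human DIO2 enzyme was incubated with test chemical for 3 h; iodide liberated from substrate was then quantified by the Sandell-Kolthoff reaction (absorbance), run in triplicate. Loss of signal versus DMSO baseline indicated inhibition.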
# [3] = CCTE_Shafer_MEA_dev_spike_duration_mean: CCTE's Neural Network Formation Assay for Mean Spike Duration, Shafer Lab (AID 2284051);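 also: mean network spike duration pooled as area under curve over DIV 5 to 12 recordings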;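 as to AC50: potency for a decrease in mean network spike duration versus DMSO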
# Method in brief: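 Spontaneous activity was recorded on days 5, 7, 9 and 12 from rat cortical cultures grown on microelectrode arrays and dosed continuously from day 0, with media and compound renewed after the DIV 5 and 9 recordings. Network-spike duration was collapsed by area under the curve.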
# [4] = CCTE_Shafer_MEA_dev_network_spike_duration_std: CCTE's Neural Network Formation Assay for Standard Deviation of Network Spike Duration, Shafer Lab (AID 2284052);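 also: hits are decreases in network spike duration SD versus DMSO vehicle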
# Method in brief: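 Network spike duration variability was collapsed across recordings on days 5, 7, 9 and 12 by trapezoidal area-under-curve and fitted downward against DMSO. Cultures were rat cortical neurons on PEI-coated MEA plates, dosed continuously from plating, refed with compound DIV 5/9.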
# [5] = CCTE_Shafer_MEA_dev_per_network_spike_spike_number_mean: CCTE's Neural Network Formation Assay for Mean Number of Spikes in a Network Spike, Shafer Lab (AID 2284053);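 as to AC50: fitted as decrease in spikes per network spike relative to DMSO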
# Method in brief: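 Mean spike count within each network spike, taken in a 0.05 s window at its peak, was recorded on days 5, 7, 9 and 12 and integrated as trapezoidal area under the curve. Rat cortical cultures on MEA plates received continuous compound from day 0, refreshed at medium changes on DIV 5 and 9.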
# [6] = CCTE_Shafer_MEA_dev_per_network_spike_spike_percent: CCTE's Neural Network Formation Assay for Percent of Spikes in a Network Spike, Shafer Lab (AID 2284054)
# Method in brief: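 Primary rat cortical neurons on 16-electrode MEA wells (PEI-coated, laminin at plating), exposed from day 0 with renewal at DIV 5 and 9; spikes within 0.05 s of network-spike peaks over total spikes, AUC across days 5, 7, 9, 12.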
# DIO3 (gene 1735) = assay: CCTE_GLTED_hDIO3: CCTE's human Deiodinase 3 (DIO3) Inhibition Assay, Great Lakes Toxicology and Ecology Division (GLTED) Lab (AID 2284055; active = hit-call score of the fitted dose curve at least 0.9, where 1 is the maximum;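 also: potency is for inhibition seen as loss of released iodide signal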)
# Method in brief: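 Cell-free assay with human DIO3 enzyme produced by adenovirus expression; enzyme incubated with test chemical for 3 hours. Liberated iodide then measured by Sandell-Kolthoff absorbance; loss of signal versus DMSO baseline indicates inhibition, run in triplicate.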
# [7] = UKN5_HCS_SBAD2_cell_viability: Viability Assessment in the University of Konstanz (UKN) Leist Lab Neurite Outgrowth Assay in human iPSC-derived immature Dorsal Root Ganglia Neurons (UKN5) (AID 2284056)
# Method in brief: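 iPSC-derived immature peripheral neurons (SBAD2) seeded on Matrigel with CHIR99021, SU5402 and DAPT, dosed 1 h later for 24 h. Viability from Hoechst H-33342 and calcein-AM live staining, high-content imaging; bidirectional fit versus DMSO.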
# [8] = CCTE_Shafer_MEA_dev_LDH: CCTE's Lactate Dehydrogenase Assay for Cytotoxicity in the Neural Network Formation Assay, Shafer Lab (AID 2284068; active = hit-call score of the fitted dose curve at least 0.9, where 1 is the maximum;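 also: exposure for twelve days from plating with re-dosing on DIV 5 and 9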)
# Method in brief: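 Primary rat cortical neurons were cultured on PEI-coated MEA plates and exposed from plating through day 12, with compound renewed at medium changes on DIV 5 and 9. LDH activity was read spectrophotometrically; loss of signal versus DMSO indicates reduced viability.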
# [9] = UKN5_HCS_SBAD2_neurite_outgrowth: University of Konstanz (UKN) Leist Lab Neurite Outgrowth Assay in human iPSC-derived immature Dorsal Root Ganglia Neurons (UKN5) (AID 2284070); conditions: actives raise or lower the signal
# Method in brief: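 Human iPSC-derived immature DRG neurons (SBAD2) on Matrigel with CHIR99021 (1.5 uM), SU5402 (5 uM), DAPT (5 uM); compounds added 1 h post-seeding for 24 h. Calcein-AM neurite area imaged; bidirectional fit vs DMSO.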
# [10] = CCTE_Shafer_MEA_dev_mutual_information_norm: CCTE's Neural Network Formation Assay for Mutual Information Normalization, Shafer Lab (AID 2284091);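 as to AC50: mutual information between electrodes summarised as area under curve across four recording days; potency is for a decrease in mutual information relative to DMSO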
# Method in brief: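 Rat cortical cultures, 48-well MEA, continuous exposure DIV 0–12 with full media/compound change DIV 5 and 9. Readout: inter-electrode mutual information, AxIS adaptive spike detection; AUC across DIV 5/7/9/12 recordings; DMSO baseline, negative fitting direction.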
# [11] = CCTE_Shafer_MEA_dev_correlation_coefficient_mean: CCTE's Neural Network Formation Assay for Mean Correlation Coefficient, Shafer Lab (AID 2284093);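 as to AC50: well mean pairwise spike train correlation integrated as AUC over recording days 5 to 12; potency fitted for loss of correlation relative to DMSO vehicle wells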
# Method in brief: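 Primary rat cortical neurons on PEI-coated 48-well MEA plates (16 electrodes/well) were exposed from plating day 0 through DIV12, with compound renewed at DIV5 and 9. Pairwise spike correlations were averaged per well; trapezoidal AUC across DIV5, 7, 9, 12.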
# [12] = IUF_NPC1b_proliferation_BrdU_72hr: Leibniz Research Institute for Environmental Medicine (IUF) 72-hour Neural Progenitor Cell Bromodeoxyuridine (BrdU) Proliferation Assay (NPC1b) (AID 2284207)
# Method in brief: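 hNPC spheres (primary, GW 16-19 fetal cortex), single sphere/well, EGF+FGF medium; 72 h compound, no renewal; BrdU pulse last 16 h; luminescent ELISA; activity vs DMSO baseline; growth-factor withdrawal as positive control.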
# [13] = IUF_NPC1a_proliferation_area_72hr: Leibniz Research Institute for Environmental Medicine (IUF) 72-hour Neural Progenitor Cell Proliferation Area Assay (NPC1a) (AID 2284208)
# Method in brief: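 Proliferation is scored as sphere area gain in primary human fetal neural progenitors treated for 72 h in EGF/FGF-containing medium. Viability, LDH and BrdU readouts come from the same wells.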
# [14] = IUF_NPC1_viability_72hr: Viability Assessment at 72 hours in the Leibniz Research Institute for Environmental Medicine (IUF) Neural Progenitor Cell Proliferation Assay (NPC1) (AID 2284209)
# Method in brief: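 Human fetal-cortex neural progenitor spheres (0.25–0.35 mm, one per well) grown in EGF/FGF proliferation medium at 37C, pH 7.2-7.6, exposed 72 h without renewal; viability read as alamar blue resazurin-to-resorufin fluorescence relative to DMSO.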
# [15] = CCTE_Mundy_HCI_Cortical_Synap_Neur_Matur_BPCount: CCTE's Synaptogenesis and Neurite Maturation Assay in rat cortical cells for Branch Point Count, Mundy Lab (AID 2284211)
# Method in brief: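 Branch point number is quantified by automated imaging of fluorescently labelled neurites and synapses in rat primary cortical neurons exposed from DIV 7 to DIV 12. Activity is analysed relative to DMSO negative control.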
# [16] = CCTE_Shafer_MEA_acute_LDH: CCTE's Lactate Dehydrogenase Assay for Cytotoxicity in the Neural Acute Assay, Shafer Lab (AID 2284086; active = hit-call score of the fitted dose curve at least 0.9, where 1 is the maximum;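 also: active means LDH release rises above DMSO vehicle level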)
# Method in brief: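 Primary rat cortical neurons on 48-well MEA plates, treated on day 13 or 15 post-plating. After the 40-min recording with compound, medium LDH release was read by absorbance at 490 nm. Gain of signal was fitted against DMSO negative control.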
# [17] = UKN2_HCS_IMR90_neural_migration: University of Konstanz (UKN) Leist Lab Neural Crest Cell Migration Assay in human induced IMR90 Pluripotent Stem Cells (UKN2) (AID 2284204); conditions: actives raise or lower the signal
# Method in brief: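 iPSC-derived IMR90 neural crest cells on PLO/laminin/fibronectin were seeded around silicone stoppers; after stopper removal, migration in N2-S medium with EGF and FGF ran 24 h before 24 h chemical exposure. Calcein-AM/Hoechst high-content imaging; bidirectional fit versus DMSO.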
smiles,measurement,setting,value
COC(=O)c1ccccc1C(=O)O,outcome,[1],inactive
S=C(S)NCCNC(=S)S.[Mn+2].[S-]C([S-])=NCCN=C([S-])[S-].[Zn+2],AC50,[2],7.52 µM (active)
same,outcome,[2],inactive
same,AC50,DIO2 (gene 1734),50 µM (active)
same,AC50,[3],2.42 µM (active)
same,outcome,[3],inactive
same,outcome,[4],inactive
same,outcome,[5],inactive
same,outcome,[6],inactive
same,AC50,DIO3 (gene 1735),43.6 µM (active)
same,outcome,[7],inactive
same,outcome,[8],inactive
same,AC50,[9],15 µM (active)
same,outcome,[10],inactive
same,outcome,[11],inactive
same,outcome,[12],inactive
same,outcome,[13],inactive
same,outcome,[14],inactive
same,outcome,[15],inactive
CC(C)(C)[C@@H](O)[C@@H](Cc1ccc(Cl)cc1)n1cncn1,outcome,[1],inactive
same,outcome,[16],inactive
CC(C)CCCCCCc1ccc(O)cc1,AC50,DIO2 (gene 1734),93.1 µM (active)
same,AC50,DIO3 (gene 1735),18.8 µM (active)
same,outcome,[1],inactive
same,outcome,[16],inactive
Cc1nn(C)c(Oc2ccccc2)c1C=NOCc1ccc(C(=O)OC(C)(C)C)cc1,AC50,[2],0.00317 µM (active)
same,AC50,[3],0.00141 µM (active)
same,AC50,[4],0.000953 µM (active)
same,AC50,[5],0.00249 µM (active)
same,AC50,[6],0.00238 µM (active)
same,AC50,[8],0.002 µM (active)
same,outcome,[1],inactive
same,outcome,[16],inactive
same,AC50,[10],0.00128 µM (active)
same,AC50,[11],0.00229 µM (active)
same,AC50,[17],6.55 µM (active)
same,AC50,[12],5.15 µM (active)
same,AC50,[13],0.0215 µM (active)
same,outcome,[14],inactive
same,AC50,[15],0.00291 µM (active)
O=C(c1ccccc1)C1CCCCC1,outcome,[1],inactive
same,outcome,[16],inactive
O=C(c1ccc(O)cc1O)c1ccc(O)cc1O,outcome,[1],inactive
same,outcome,[16],inactive
CCCCCOC(=O)COc1cc(N2C(=O)C3=C(CCCC3)C2=O)c(F)cc1Cl,AC50,DIO2 (gene 1734),59.5 µM (active)
same,AC50,DIO3 (gene 1735),100 µM (active)
CCCCOCCOCCOCc1cc2c(cc1CCC)OCO2,AC50,[2],16.9 µM (active)
same,outcome,[3],inactive
same,outcome,[4],inactive
same,outcome,[5],inactive
same,outcome,[6],inactive
same,AC50,[8],15.3 µM (active)
same,outcome,[10],inactive
same,outcome,[11],inactive
CCCN(CCC)c1c([N+](=O)[O-])cc(C(F)(F)F)c(N)c1[N+](=O)[O-],AC50,DIO2 (gene 1734),20 µM (active)
same,AC50,DIO3 (gene 1735),21.4 µM (active)
same,outcome,[16],inactive
CC(=O)S[C@@H]1CC2=CC(=O)CC[C@]2(C)[C@H]2CC[C@@]3(C)[C@@H](CC[C@@]34CCC(=O)O4)[C@H]12,AC50,DIO2 (gene 1734),26.1 µM (active)
same,AC50,DIO3 (gene 1735),100 µM (active)
O=C(O)c1ccccc1,outcome,[2],inactive
same,outcome,[3],inactive
same,outcome,[4],inactive
same,outcome,[5],inactive
same,outcome,[6],inactive
same,outcome,[8],inactive
same,outcome,[1],inactive
same,outcome,[16],inactive
same,outcome,[10],inactive
same,outcome,[11],inactive
same,outcome,[12],inactive
same,outcome,[13],inactive
same,outcome,[14],inactive
same,outcome,[15],inactive
CCCN(CCC)C(=O)SCC,outcome,[2],inactive
same,outcome,[3],inactive
same,outcome,[4],inactive
same,outcome,[5],inactive
same,outcome,[6],inactive
same,outcome,[8],inactive
same,outcome,[10],inactive
same,outcome,[11],inactive
same,outcome,[17],inactive
same,outcome,[12],inactive
same,outcome,[13],inactive
same,outcome,[14],inactive
same,outcome,[15],inactive
C#CCOC(=O)[C@@H](C)Oc1ccc(Oc2ncc(Cl)cc2F)cc1,outcome,[2],inactive
same,outcome,[3],inactive
same,outcome,[4],inactive
same,outcome,[5],inactive
same,outcome,[6],inactive
same,outcome,[8],inactive
same,outcome,[1],inactive
same,outcome,[10],inactive
same,outcome,[11],inactive
same,outcome,[17],inactive
same,outcome,[12],inactive
same,AC50,[13],26.6 µM (active)
same,outcome,[14],inactive
same,outcome,[15],inactive
CCN(CC)C(=O)c1cccc(C)c1,outcome,[2],inactive
same,outcome,[3],inactive
same,outcome,[4],inactive
same,outcome,[5],inactive
same,outcome,[6],inactive
same,outcome,[10],inactive
same,outcome,[11],inactive
same,outcome,[17],inactive
same,AC50,[12],92.7 µM (active)
same,outcome,[13],inactive
same,outcome,[14],inactive
same,outcome,[15],inactive
